# Test results: ChEMBL document CHEMBL3988442, “University of Dundee, Small-Polar-MMV Screening Library” (2021)
# Out of some 66,000 compounds screened, about 960 (1.5%) showed an effect of 50% or more. The full list was thinned out, with strong results kept by preference.
# Tested on: Trypanosoma brucei
# Assay: Trypanosoma brucei 72 hour study
# Type: functional, organism-based
# Parameters: scale not given: in the data most compounds retested in dose-response had high values
compound,measurement,setting,value
Cc1ccc(CNC(CN2CCN(C)CC2)c2ccccc2)cc1C (stereo not drawn),Percent Effect,"30 µM, 30.03 µM",57.4%
Cc1cccc(CNC(CN2CCN(C)CC2)c2ccccc2)c1 (stereo not drawn),Percent Effect,"30 µM, 30.03 µM",38.01%
CN1CCN(CC(NCc2ccc(F)c(F)c2)c2ccccc2)CC1 (stereo not drawn),Percent Effect,"30 µM, 30.03 µM",-11.08%
COc1cccc(CNC(CN2CCN(C)CC2)c2ccccc2)c1 (stereo not drawn),Percent Effect,"30 µM, 30.03 µM",-23.58%
CN1CCN(CC(NCc2cccc(O)c2)c2ccccc2)CC1 (stereo not drawn),Percent Effect,"30 µM, 30.03 µM",100.4%
Cc1ccc(CNC(CN2CCN(C)CC2)c2ccccc2)cc1 (stereo not drawn),Percent Effect,"30 µM, 30.03 µM",0.9317%
Cc1noc(C)c1CNCC1Cn2nncc2CO1.O=C(O)C(F)(F)F (stereo not drawn),Percent Effect,"30.3 µM, […]",-105.3%
COCC1CN(C(=O)CS(C)(=O)=O)Cc2ncn(CC3CC3)c21 (stereo not drawn),Percent Effect,"30.3 µM, […]",-30.37%
C1CCN(CCO[C@@H]2CC[C@H]3[C@H]2OCCN3CC2CCOCC2)C1.O=C(O)C(F)(F)F.O=C(O)C(F)(F)F,Percent Effect,"30 µM, 30.03 µM",-27.36%
Cc1ncsc1-c1nnc(C2CCN(Cc3ccccc3F)CC2)o1,Percent Effect,"30.3 µM, […]",-22.5%
CNCc1ccc([C@@H]2CN(C(C)=O)C[C@H]2C(=O)N(C)C)cc1.Cl,Percent Effect,"30.3 µM, […]",-5.387%
CN(C)CCN1CCC2(CCN(C(=O)c3ccncc3)CC2)C1=O.O=C(O)C(F)(F)F.O=C(O)C(F)(F)F,Percent Effect,"30.3 µM, […]",-21.17%
CN1CCOCC12CCN(Cc1ccoc1)CC2.O=C(O)C(F)(F)F.O=C(O)C(F)(F)F,Percent Effect,"30.3 µM, […]",-44.43%
COc1ncc(-c2c(C#N)c(N)nc3c2CCc2[nH]ccc2-3)cn1,Percent Effect,"30.3 µM, […]",-6.46%
Cn1cc(-c2c(C#N)c(N)nc3c2CCc2[nH]ccc2-3)cn1,Percent Effect,"30.3 µM, […]",27.56%
Cc1n[nH]c(C)c1-c1c(C#N)c(N)nc2c1CCc1[nH]ccc1-2,Percent Effect,"30.3 µM, […]",52.57%
CC(C)CN1C[C@H]2C[C@H](C(=O)N3CCCC3)[C@@H](C1)O2.O=C(O)C(F)(F)F,Percent Effect,"30.3 µM, […]",-50.57%
COc1cccc(-c2ncc3c(n2)N(C)CCN(CCN(C)C)C3=O)c1,Percent Effect,"30.3 µM, […]",19.59%
CCc1ccc(-c2ncc3c(n2)N(C)CCN(CCN(C)C)C3=O)cc1,Percent Effect,"30.3 µM, […]",100.5%
CN(C)CCN1CCN(C)c2nc(-c3ccccc3)ncc2C1=O,Percent Effect,"30.3 µM, […]",17.36%
Cl.O=C(O)[C@@H]1CCCN1c1nccc(Nc2ccccc2)n1,Percent Effect,"30.3 µM, […]",-31.15%
same,Percent Effect,"10 mM, 10 mM as filed; unlikely as a test dose",-16.56%
Cc1cc(F)ccc1-n1cc(O)c(C(=O)NCC2(O)CCC2)n1,Percent Effect,"30 µM, 30.03 µM",-18.18%
O=C(Cn1nnn(-c2cccs2)c1=O)NCC1CCOC1 (stereo not drawn),Percent Effect,"30 µM, 30.03 µM",53.07%
O=C(Cn1nnn(-c2cccs2)c1=O)N(CC1CCOC1)C1CC1 (stereo not drawn),Percent Effect,"30 µM, 30.03 µM",-28.27%
CCN(CC1CCOC1)C(=O)Cn1nnn(-c2cccs2)c1=O (stereo not drawn),Percent Effect,"30 µM, 30.03 µM",-61.65%
CC(Cn1cccn1)NCc1csc(COc2ccc(F)cc2)n1 (stereo not drawn),Percent Effect,"30.3 µM, […]",4.13%
c1ccc(OCc2nc(CNCCn3cccn3)cs2)cc1,Percent Effect,"30.3 µM, […]",-9.773%
Cc1cnn(CCCNCc2csc(COc3ccccc3)n2)c1,Percent Effect,"30.3 µM, […]",10.81%
Cc1cnn(CCNCc2csc(COc3ccccc3)n2)c1,Percent Effect,"30.3 µM, […]",54.15%
CC(Cn1cccn1)NCc1csc(COc2ccccc2)n1 (stereo not drawn),Percent Effect,"30.3 µM, […]",63.51%
CC(Cn1cccn1)NCc1csc(Cc2ccccc2)n1 (stereo not drawn),Percent Effect,"30.3 µM, […]",32.28%
Clc1ccc(Cc2nc(CNCCn3cccn3)cs2)cc1,Percent Effect,"30.3 µM, […]",19.22%
c1ccc(Cc2nc(CNCCn3cccn3)cs2)cc1,Percent Effect,"30.3 µM, […]",100.2%
c1ccc(-c2nc(CNCCn3cccn3)cs2)cc1,Percent Effect,"30 µM, 30.03 µM",-63.26%
CCS(=O)(=O)N1C[C@H]2C[C@H](C(=O)N(C)C)[C@@H](C1)O2,Percent Effect,"30 µM, 30.03 µM",9.915%
O=C(NCC(=O)N1CCN(c2ccccc2)CC1)c1sccc1C1CC1,Percent Effect,"30 µM, 30.03 µM",8.848%
CCC(=O)N1CCN(CCn2cccn2)c2ncccc2C1.O=C(O)C(F)(F)F,Percent Effect,"30.3 µM, […]",-68.7%
N#Cc1ccc(C(=O)N2CC[C@H]3[C@H]2CCN3CC2CC2)cc1.O=C(O)C(F)(F)F,Percent Effect,"30.3 µM, […]",-8.518%
Cc1ccccc1-c1cncc(C2CCN(S(=O)(=O)N(C)C)CC2)n1,Percent Effect,"30.3 µM, […]",23.75%
CCC(=O)N1CCCN(Cc2cc(F)cc(Br)c2)CC1,Percent Effect,"30 µM, 30.03 µM",-27.39%
CN1C[C@H]2CC[C@@H]1CN(C(=O)COCc1nc3cc(F)ccc3[nH]1)C2,Percent Effect,"30 µM, 30.03 µM",-9.559%
CC(C)(C)n1ncc2c1CCCC2NCc1ccsc1 (stereo not drawn),Percent Effect,"30 µM, 30.03 µM",-15.69%
O=C(NCc1cnc2n1CCN(Cc1nccs1)CC2)C1CCC1.O=C(O)C(F)(F)F,Percent Effect,"30.3 µM, […]",-21.25%
COCC(=O)N1CCC2(CC1)CN(CC1CC1)c1ccc(F)cc12,Percent Effect,"30.3 µM, […]",19.77%
Cc1n[nH]c(SCCNC2CCN(c3nc4ccccc4s3)CC2)n1,Percent Effect,"30 µM, 30.03 µM",-5.585%
CCc1nccn1CCNC1CCN(c2nc3ccc(Cl)cc3s2)CC1,Percent Effect,"30.3 µM, […]",100.4%
Cc1csc2c(N3CCC(NCCCC4CCOC4)CC3)ncnc12 (stereo not drawn),Percent Effect,"30 µM, 30.03 µM",-28.35%
CCCc1cc(CNC2CCN(c3nc4ccccc4s3)CC2)on1,Percent Effect,"30 µM, 30.03 µM",-8.839%
CCS(=O)(=O)CCNC1CCN(c2nc3ccc(Cl)cc3s2)CC1,Percent Effect,"30.3 µM, […]",67.3%
Cc1csc2c(N3CCC(NCCc4ccnn4C)CC3)ncnc12,Percent Effect,"30 µM, 30.03 µM",-26.9%
CCCc1cc(NCCCC2CCOC2)n2nccc2n1 (stereo not drawn),Percent Effect,"30.3 µM, […]",14.64%
Clc1ccc2nc(N3CCC(NCCCC4CCOC4)CC3)sc2c1 (stereo not drawn),Percent Effect,"30.3 µM, […]",69.37%
Cn1ccnc1SCCNC1CCN(c2nc3ccccc3s2)CC1,Percent Effect,"30 µM, 30.03 µM",-14.43%
Cc1nc(NC(=O)c2c(-n3cnnn3)sc(C)c2C)sc1C,Percent Effect,"30 µM, 30.03 µM",-45.39%
O=C(O)C(F)(F)F.O=C(O)C(F)(F)F.c1cncc(OCc2noc3c2CN(Cc2ccco2)CC3)c1,Percent Effect,"30 µM, 30.03 µM",-42.06%
Cc1noc(C)c1CN1CCn2cc(CN3CCCCC3)nc2C1.O=C(O)C(F)(F)F,Percent Effect,"30.3 µM, […]",-9.044%
CCN1CCN(C(=O)c2cc(-c3cccn3C)n[nH]2)[C@H]2CS(=O)(=O)C[C@H]21,Percent Effect,"30 µM, 30.03 µM",-16.48%
CC(C)N1CC[C@H]2[C@H](C[C@@H](Cn3cncn3)N2c2nccs2)C1.O=C(O)C(F)(F)F.O=C(O)C(F)(F)F,Percent Effect,"30.3 µM, […]",-43.04%
COc1cccc(CN(Cc2ncc[nH]2)Cc2ccco2)c1.O=C(O)CC(O)(CC(=O)O)C(=O)O,Percent Effect,"30.3 µM, […]",-10.96%
Cc1ccc([C@]2(O)CC[C@H]3CN(Cc4cc(C)c(O)c(C)c4)C[C@H]32)nc1.O=C(O)CC(O)(CC(=O)O)C(=O)O,Percent Effect,"30.3 µM, […]",27.71%
CSc1ccc(CN2C[C@@H]3CC[C@@](O)(c4ccc(C)cn4)[C@@H]3C2)cc1,Percent Effect,"30.3 µM, […]",79.51%
Cc1ccc([C@]2(O)CC[C@H]3CN(Cc4ccc(Cl)cc4Cl)C[C@H]32)nc1,Percent Effect,"30.3 µM, […]",-1.046%
